# Rows were chosen to be rich in hits. Some 4% of all compounds tested hit in one or more screens of this group.
# Tau filament bind = binds recombinant human tau filaments; recombinant tau filaments, thioflavin S fluorescence, 15 h; filaments grown with octadecylsulfate alongside compound; Potency, µM (series often up to 57.1 µM), for inactives: top-dose activity change, negative = inhibition; 2% of 71,000 active;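 note: % is set by controls: 0 for no effect and ±100 for the full control effect; actives lower thioflavin S fluorescence by blocking filaments or displacing dye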
#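 Recombinant tau protein (human, 1 uM final) plus 30 uM ODS in HEPES pH 7.4 with NaCl, DTT and thioflavine S. Compound present from the start; fluorescence at 510 nm after 15 h, 37 C.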
# Caspase-7 inhib = caspase-7 (human) inhibition, allosteric or competitive; P55210; recombinant caspase-7, Ac-DEVD-AFC fluorescence rate; Potency, µM (series often up to 57.5 µM), for the others: at the highest dose activity change, negative = inhibition, usual class: inhibitors; 0.02% of 75,000 active; active = well fitted inhibition curve with a large enough effect in the main read-out, with a control signal flat, not every such curve was filed as active; inconclusive = small, poorly fitted or top-dose-only effect, or a change in a side signal; note: % of control where 0% means no effect
# Luciferase inh = inhibitors of firefly luciferase; P08659; AID 411; purified firefly luciferase, luminescence, 8 min; Potency, µM (top dose mostly 57.1 µM), for inactives: at the top dose activity change, negative = inhibition, most hits filed as inhibitors; 2.2% of 72,000 active; note: % is set by controls: 0 for no effect and ±100 for the full control effect; nearly all actives have a fitted effect of over 40% in size
# Target sequence (P08659 whole entry, looked up): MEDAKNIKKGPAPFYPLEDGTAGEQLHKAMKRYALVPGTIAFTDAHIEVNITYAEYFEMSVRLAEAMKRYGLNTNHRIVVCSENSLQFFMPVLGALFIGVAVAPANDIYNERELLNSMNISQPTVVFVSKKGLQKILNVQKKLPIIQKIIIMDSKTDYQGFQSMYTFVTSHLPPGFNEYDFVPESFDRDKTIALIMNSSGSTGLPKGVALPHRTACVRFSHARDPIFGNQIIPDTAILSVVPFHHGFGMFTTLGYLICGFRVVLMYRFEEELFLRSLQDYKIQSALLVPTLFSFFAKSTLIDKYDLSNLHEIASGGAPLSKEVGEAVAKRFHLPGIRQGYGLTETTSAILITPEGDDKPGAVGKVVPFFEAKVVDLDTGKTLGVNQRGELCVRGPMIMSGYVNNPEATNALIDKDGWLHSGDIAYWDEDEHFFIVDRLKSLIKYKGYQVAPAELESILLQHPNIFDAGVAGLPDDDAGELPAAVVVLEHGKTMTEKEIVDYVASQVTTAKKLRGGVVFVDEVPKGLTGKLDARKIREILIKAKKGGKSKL
#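 Inhibition of light generation by firefly luciferase from ATP and luciferin was profiled with concentration-response curves per sample, ATP held at 10 uM within the enzyme's linear range. Plates were read by luminescence after an 8-minute ambient incubation.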
# Bst PK mod = modulators of Bacillus stearothermophilus pyruvate kinase | purified pyruvate kinase, luminescence ATP production; ribose 5-phosphate activator present at AC10 | Potency, µM | 1.2% of 51,000 active; in the data active = potency below about 11 µM; inconclusive = mostly about 12 µM to 25 µM;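 the screen sought inhibitors and activators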;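 note: scaled between full activation by ribose 5 phosphate and full inhibition by luteolin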
# Casp1 inh = caspase-1 (human) inhibition, allosteric or competitive; 0.03% of 75,000 active; P29466; Caspase-1 enzyme, Ac-WEHD-AFC fluorogenic rate; AID 900; Potency, µM (top dose mostly 57.5 µM), for inactives: top-dose activity change, negative = inhibition, most hits filed as inhibitors;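 note: plate controls were vehicle for no effect and no substrate for full effect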
# An asterisk follows results filed as active; i = inactive; ? = inconclusive; · = not tested or not shown; ! = repeats disagree; [ ] = another dose, or the depositor's remark. Unless noted, calls come from the whole dose curve; as a rule, active = well fitted curve in the direction sought with a large enough effect; inconclusive = small, poorly fitted or top-dose-only effect, or another doubt; inactive = no such curve, though single readings can be large; an effect the other way counts as inactive or inconclusive. Potency is the fitted concentration of half-maximal effect.
SMILES,Tau filament bind,Caspase-7 inhib,Luciferase inh,Bst PK mod,Casp1 inh
COc1cc(CNc2ccc3[nH]c(=O)[nH]c3c2)ccc1OCC(=O)NC(C)(C)C,12.6µM*,-22.3%,-3.5%,·,?
CC(C)OCCCn1c(-c2ccco2)nc2nc3ccccc3nc21,15.8µM*,?,-10.0%,>57,·
CCCN1C(=O)c2ccc(C(=O)Nc3nccs3)cc2C1=O,-6.7%,3.3%,12.6µM*,>57,-0.5%
c1cc(CSSCc2ccncc2)ccn1,-0.4%[11.4 µM],-0.2%[11.5 µM],0.5%[11.4 µM],·,-2.0%[11.5 µM]
FC(F)(F)c1ccccc1-c1nc(NC2CCNCC2)c2ccccc2n1,-13.1%,-2.4%,2.9%[2.29 µM],·,-3.4%
c1ccc(-c2ccc(OCCOCCn3cncn3)cc2)cc1,59.3%,-1.1%,12.6µM*,·,1.2%
Cc1nc2ccccn2c1-c1nnco1,5.3%,-1.3%,-2.8%,>57,0.4%
Cc1ccccc1Cn1ccc(NC(=O)c2cc3nc(-c4ccco4)cc(C(F)(F)F)n3n2)n1,-26.5%,-18.5%,2.9%,>57,?
C=CCNc1oc(-c2ccc(OC)cc2)nc1C#N,-4.4%,-1.9%,-22.6%,·,-2.0%
C[C@@H](CCCCC(=O)Nc1ccc(C(F)(F)F)cc1)NCCc1cnc[nH]1,8.0%,2.8%,0.5%,·,-2.2%
CCOC(=O)C1CCN(c2nc3ccccc3nc2C(C#N)C(=O)OCCOC)CC1 (centres undefined),·,·,0.2%[25.5 µM],2.28*,·
COc1cc(NC(=O)c2cc3sccc3n2C)cc(OC)c1,9.8%,-16.3%,12.6µM*,4.03*,-17.4%
Nc1ncnc2nn([C@H]3O[C@@H](CO)[C@@H](O)[C@H]3O)nc12,6.7%[11.4 µM],0.8%[11.5 µM],2.1%[11.4 µM],·,-8.2%[11.5 µM]
Cc1cccc(-n2c(SCC(=O)Nc3nnc(C)s3)nnc2-c2ccoc2C)c1,15.8µM*,-1.3%,1.2%,>57,-4.2%
Cc1nn(Cc2ccccc2)c(C)c1NC(=O)c1cc2nc(-c3ccco3)cc(C(F)(F)F)n2n1,15.8µM*,?,-3.2%,>57,·
CCOC(=O)c1sc2nc(N3CCOCC3)c3c(c2c1N)CCN(C)C3,7.94µM*,-13.5%,-0.1%,>57,-13.8%
Cc1ccc(C2CCN(C(=O)Nc3ccccc3)C2)cc1 (centres undefined),5.1%,1.9%,25.1µM*,·,1.2%
COc1ccc2c(c1)O[C@H](c1cccc(C(F)(F)F)c1)[C@@H](O)C2=O,·,2.0%[11.5 µM],1.4%[11.4 µM],·,1.2%[11.5 µM]
O=C(Nc1ccc(CN2CCOCC2)cc1)c1cc2ccccn2n1,13.1%,-1.9%,3.98µM*,·,-2.1%
CCOC(=O)c1ccc(CNC(=O)c2cc3cccc(OC)c3oc2=O)o1,0.1%,-0.8%,0.4%,>57,-0.8%
COc1ccc(-c2csc(NCc3ccco3)n2)cc1C,12.6µM*,-4.5%,7.94µM*,·,-4.1%
COCCn1c(=O)c(-c2ccc(F)cc2)nc2cnc(Oc3cccc(Cl)c3)nc21,-7.7%,-11.5%,0.9%[11.4 µM],·,-7.6%
FC(F)(F)c1cccc(OCCOCCn2cncn2)c1,-1.0%,0.1%,-0.3%,>57,-10.0%
COc1ccc(-c2nnc(-c3ccc(N)cc3)o2)cc1,9.6%,-2.8%,7.94µM*,3.27*,-0.9%
O=C(CC(Nc1ccccc1)C(=O)O)c1ccccc1 (centres undefined),-28.5%,0.5%,12.6µM*,10.4*,-1.0%
SMILES,Tau filament bind,Caspase-7 inhib,Luciferase inh,Bst PK mod,Casp1 inh
NC(CCC(=O)N[C@@H](CS)C(=O)NCC(=O)O)C(=O)O (some centres undefined),·,1.8%,·,·,3.4%
Clc1ccc(N2CCN(c3ncnc4c3oc3ccccc34)CC2)cc1,6.3%,-1.6%,0.9%,>57,-1.6%
Cc1cc(-c2nnco2)c(C)n1-c1ccccc1,16.8%,-2.2%,12.6µM*,·,0.4%
Nc1ccc(C23CC4CC(CC(O)(C4)C2)C3)cc1,-9.0%,-4.4%,-22.3%,9.06*,0.9%
CCCN(CCc1ccccc1)[C@H]1CCc2c(O)cccc2C1,-2.0%,-0.3%,2.7%,·,1.6%
O=C(OCc1nc2ccccc2c(=O)[nH]1)c1cccs1,7.2%,-3.9%,-0.5%,>57,3.0%
Cc1ccc(C(=O)Nc2cccc(C(=O)O)c2)cc1S(=O)(=O)N1CCCCC1,2.8%[11.4 µM],0.4%,12.6µM*,·,-3.4%
